Measured values taken from PubChem BioAssay (NCI).
Compounds without any hit were thinned out: in the full panel of roughly 79,000, 15% have a hit. Activity calls are given as the source filed them. Rule as the data show it: active = growth inhibition above about 70%; inactive = the rest. *1 amine or outer side, *2 acyl side, *3 side chain or, on linkers, in order; H or OH if unused. Where a SMILES comes first, the peptide text is derived from it. [ ]: non-standard residue; d: D form. X8 = C=CCC(O[*:1])C(=O)[*:2]; NMeV = CN[CH](C(=O)O)C(C)C; NMeA = CN[CH](C)C(=O)O; βAla = NCCC(=O)O

Legend:
[1] = NCI Yeast Anticancer Drug Screen. Data for the rad50 strain (AID 155);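 also: 0% = growth of vehicle-only cultures of the same strain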; conditions: S. cerevisiae rad50 strain growth inhibition; at 50.0 µM; hits give high values
In short: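 DNA repair mutant yeast, compound exposure, growth read-out; inhibition is taken relative to vehicle.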

[2] = NCI Yeast Anticancer Drug Screen. Data for the mec2-1 strain (AID 157); conditions: S. cerevisiae mec2-1 strain, at 50.0 µM, hits give high values
In short: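 mec2-1 yeast strain, carrying an alteration in DNA damage repair or cell cycle control, was exposed to compounds; growth inhibition was measured relative to vehicle-treated controls.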

[3] = NCI Yeast Anticancer Drug Screen. Data for the sgs1 mgt1 strain (AID 161);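 also: 0% = growth of cultures given vehicle only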; conditions: S. cerevisiae sgs1 mgt1 strain, at 50.0 µM, hits give high values
In short: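 Compounds are added to genetically altered yeast, and growth is compared with cultures given vehicle alone to give percent inhibition.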

[4] = NCI Yeast Anticancer Drug Screen. Data for the cln2 rad14 strain (AID 165);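 also: 0% = growth equal to vehicle treated cultures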; conditions: S. cerevisiae cln2 rad14 strain, at 50.0 µM, hits give high values
In short: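 Yeast carrying cln2 and rad14 alterations (cell cycle control and DNA damage repair) were exposed to compounds. Growth inhibition was measured against vehicle-treated controls.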

[5] = NCI Yeast Anticancer Drug Screen. Data for the bub3 strain (AID 167); conditions: S. cerevisiae bub3 mutant strain, at 50.0 µM, hits give high values
In short: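 In this screen, a yeast mutant lacking normal mitotic checkpoint function is challenged with compound. Relative growth versus vehicle gives the inhibition value.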

[6] = NCI Yeast Anticancer Drug Screen. Data for the mlh1 rad18 strain (AID 175); conditions: S. cerevisiae mlh1 rad18 strain growth inhibition; at 50.0 µM; hits give high values
In short: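 Growth inhibition of the yeast strain was measured after compound exposure and expressed relative to vehicle-treated controls. The strain carries defined defects in DNA damage repair.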

Measured: growth inhibition

CCCCCCCCCCCCCCCC(=O)NCNC(=O)CCCCCCCCCCCCCCC
inactive: [1] -2.15% | [2] -9.75% | [3] -20.4% | [4] -6.55% | [5] 2.65% | [6] -14.2%

C=C(C(=O)NC1CCCCC1)c1ccccc1
inactive: [1] -9.2% | [2] -22.4% | [3] -8.2% | [4] -12.4% | [5] 8.25% | [6] 0%

CCCCNS(=O)(=O)CCCC
inactive: [1] 22.2% | [2] 2.4% | [3] -6.35% | [4] -29.6% | [5] 6.15% | [6] -9.8%

CC(CC[C@@H](O)C(C)(C)O)C1[C@@H](O)CC2(C)C3CC(O)C4C(C)(C)[C@@H](OC5OC(CO)C(O)C(O)C5O)CC[C@@]45C[C@@]35CC[C@]12C (stereo not given in full)
inactive: [1] -14.9% | [2] 2.65% | [3] 0.15% | [4] -30.2% | [5] -5.9% | [6] -28.1%

C[C@@H]1OC(=O)N2CCCC(=C3SCCCS3)C12 (stereo not given in full)
inactive: [1] 0.6% | [2] -0.05% | [3] -2.6% | [4] -25.1% | [5] 2.7% | [6] -12.2%

CCOC(=O)CCC(NC(=O)c1ccc(Nc2nc3cc(C(F)(F)F)ccc3nc2C(=O)OCC)cc1)C(=O)OCC (stereo not given)
inactive: [1] -20.1% | [2] 0.55% | [3] -14.3% | [4] -1.85% | [5] -10% | [6] 4.9%

CCCCCC1SCC(=O)N1c1nncs1 (stereo not given)
inactive: [1] -1.7% | [2] -21.1% | [3] 14.3% | [4] 5.85% | [5] 6.65% | [6] 12.5%

CC(=O)/C(=C/n1c(=S)[nH]c2ccccc21)C(=O)Nc1ccc([N+](=O)[O-])cc1
inactive: [1] -17.5% | [2] -2.75% | [3] -13.9% | [4] -8.9% | [5] -14.1% | [6] -13.2%

Nc1[nH]c(=S)[nH]c(=O)c1NS(=O)(=O)c1ccccc1
inactive: [1] 3.65% | [2] -1.6% | [3] 12.6% | [4] -4.85% | [5] -10.2% | [6] 18.4%

CSc1n[nH]c(N)c1C(=O)Nc1ccc(C)cc1
inactive: [1] 19.9% | [2] 10.8% | [3] 39.5% | [4] 22.4% | [5] 49.2% | [6] 10.6%

CC(=O)N1C(Nc2ccccn2)CCN1c1ccccc1 (stereo not given)
inactive: [1] -30.9% | [2] -45.3% | [3] -21.4% | [4] 16.6% | [5] 7.9% | [6] -23.2%

O=C1CCCCC/C1=C\O
inactive: [1] 2.8% | [2] -12.1% | [3] -10.6% | [4] -11.9% | [5] -23.9% | [6] 5.15%

O=C1NC(=S)N(c2ccccc2)C1=O
inactive: [1] -19.4% | [2] -7.65% | [3] -24.2% | [4] -30.2% | [5] -2.5% | [6] -11.8%

COc1ccc(NC(=O)Nc2ccc(SC)cc2)c(Cl)c1
inactive: [1] 0.75% | [2] 5.6% | [3] -2.8% | [4] -13.9% | [5] 19.5% | [6] 20.9%

COc1cc(OC)c(C(=O)/C=C/c2ccccc2)c(O)c1OC
inactive: [1] 24.8% | [2] -7.8% | [3] 20.9% | [4] -45.2% | [5] -15.1% | [6] 30.6%

CCCCC(O)C(=O)NCCC(=O)c1ccccc1 (stereo not given)
inactive: [1] -7.1% | [2] 5.95% | [3] 3.45% | [4] 22.9% | [5] 14.1% | [6] 20.4%

CC1CCC(C)C(O)C1 (stereo not given)
inactive: [1] -21.9% | [2] -22.3% | [3] -19.1% | [4] 23.1% | [5] -27.8% | [6] 3.25%

CC1OC(OC2C(OC3C(OC4CCC5(C)C(CCC6(C)C5CC=C5C7CC(C)(C)CCC7(C(=O)O)CCC56C)C4(C)C)OCC(O)C3O)OC(CO)C(O)C2O)C(O)C(O)C1O (stereo not given)
active: [1] 92.8% | [2] 94.4% | [3] 94.3% | [4] 92.3% | [5] 93.8% | [6] 93.8%

CN(C)CC(=O)c1c[nH]c(=O)[nH]c1=O
inactive: [1] 11.3% | [2] -49.1% | [3] -13.4% | [4] -63.2% | [5] -1.65% | [6] -8.55%

Nc1cc(=O)n(C2OC(CO)C(O)C2O)cn1 (stereo not given)
inactive: [1] 6.85% | [2] -8.35% | [3] -0.3% | [4] -39.4% | [5] -19.4% | [6] 8.05%

C=CCC1OC(=O)CCNC(=O)C(C)N(C)C(=O)C(C(C)C)N(C)C(=O)C(C(C)CC)NC(=O)C2CCCN2C1=O (stereo not given) (cyclo([X8]PI[NMeV][NMeA][βAla]); configuration not given here)
inactive: [1] 15.3% | [2] 10.1% | [3] 5.55% | [4] 11.5% | [5] 8.35% | [6] 17.8%

CC(C)=NOC(=O)Nc1ccccc1
inactive: [1] 44.4% | [2] -19.8% | [3] 14.9% | [4] -15.4% | [5] 1.7% | [6] 33.9%

CC1(C)OC(=O)C=C(O)O1.CC1(C)OC(=O)C=C(O)O1.CCO.Oc1ccc2c(c1)CCC2.[Ti]
inactive: [1] -15.7% | [2] -13.5% | [3] -29.1% | [4] 20.4% | [5] -5.05% | [6] 6.75%

c1ccc(N=C2NNC(=Nc3ccccc3)NN2)cc1
inactive: [1] -17.9% | [2] 2.2% | [3] 5.4% | [4] 1.85% | [5] 3.35% | [6] 7.65%

CCC(CC)C(=O)O
inactive: [1] -11.2% | [2] -3.5% | [3] -34.4% | [4] -22.5% | [5] 7.85% | [6] -34.8%

[N-]=[N+]=Nc1ccc(-c2nc(N)nc(N)n2)cc1
inactive: [1] 11.8% | [2] 0.35% | [3] -2.55% | [4] -4.75% | [5] 6.9% | [6] 15.2%

O=C(O)c1ccccc1C(=O)NCc1ccc(Cl)cc1Cl
inactive: [1] -3.75% | [2] 22.6% | [3] 21.4% | [4] -7.3% | [5] 19.9% | [6] 38.8%

CC(=O)OCC12CCC(O1)C1C(=O)OC(=O)C12 (stereo not given)
inactive: [1] -3.85% | [2] -2.25% | [3] -9.2% | [4] -3.4% | [5] -11.1% | [6] 1.05%

Nc1nc(N)nc(SCCO)n1
inactive: [1] -25.1% | [2] 1.55% | [3] -14.1% | [4] -44.8% | [5] -4.75% | [6] -8.45%

O=C(O)CNC(=O)CNC(=O)C(CCC(=O)OCc1ccccc1)NC(=O)OCc1ccccc1 (stereo not given)
inactive: [1] 27.2% | [2] 12.3% | [3] 14.4% | [4] 9.3% | [5] 6.2% | [6] 15.2%

CCOc1ccc2nc(NC(=O)C(=O)C(C(=O)c3ccccc3F)C3OC(=O)c4ccccc43)sc2c1 (stereo not given)
inactive: [1] 10.9% | [2] 9% | [3] 2.65% | [4] 22.6% | [5] -1.2% | [6] 7%

Clc1ccc(C(=C(c2ccc(Cl)cc2)c2ccc(Cl)cc2)c2ccc(Cl)cc2)cc1
inactive: [1] -3.85% | [2] 5.4% | [3] 3.5% | [4] -3.35% | [5] 10.4% | [6] -1.45%

CN(C)CCCN=c1c2ccccc2n(C)c2[nH]c(=O)n(C)c(=O)c12
inactive: [1] -32.1% | [2] -0.75% | [3] -16.2% | [4] -9.2% | [5] 0.05% | [6] -6.85%

C=CCSc1nc2ccc(NC(C)=O)cc2s1
inactive: [1] 42.8% | [2] 10.2% | [3] 7.8% | [4] 19.3% | [5] 20% | [6] 16.7%

COc1ccc2c(c1)NC(c1ccccc1C(=O)O)c1cccn1-2 (stereo not given)
inactive: [1] 0.55% | [2] -20.9% | [3] 12.3% | [4] 5.75% | [5] 23.6% | [6] 5.6%

O=C1C(=O)c2ccccc2C(O)=C1CCCc1ccc(S(=O)(=O)c2ccccc2)cc1
inactive: [1] 2.35% | [2] 11.8% | [3] 0.7% | [4] 55.1% | [5] 16.2% | [6] 9.2%

CC1(C(=O)Sc2ccccc2)OC1(C)c1ccccc1 (stereo not given)
inactive: [1] -8.5% | [2] 7.65% | [3] 4.85% | [4] -28.1% | [5] 14.8% | [6] 18.1%

N#C/C(=C(/Cc1ccc(F)cc1)NP(=O)(c1ccccc1)c1ccccc1)c1ccc(F)cc1
inactive: [1] 10.9% | [2] -3.7% | [3] -10.4% | [4] 0.8% | [5] 2.6% | [6] -2.35%

Brc1cc2[nH]c(-c3ccccc3)c(Br)c2c(Br)c1Br
inactive: [1] 59% | [2] 36.5% | [3] 68.5% | [4] 39.2% | [5] 14.3% | [6] 69%

O=C(c1ccccc1)C(CBr)C(Br)c1ccccc1 (stereo not given)
inactive: [1] -17.4% | [2] 24.7% | [3] 10.1% | [4] -24.8% | [5] 16.9% | [6] 1.75%
